# From PubChem BioAssay AID1628 (Sanford-Burnham Center for Chemical Genomics, 2009)
# About 930 (0.49%) of roughly 190,000 compounds were called active. The list shows a part of the results. Potency and affinity values are given separately. A number with no mark means an inactive call.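 How the source made its calls: active means z-score of insulin promoter reporter brightness in nuclei below -3 at 5 µM, with at least 500 cells counted; inconclusive means wells with under 500 cells, flagged as toxic or sparse; inactive means the rest.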
# Test: decrease of insulin promoter-GFP reporter – imaging, high-content screening, mouse beta cells (AID 1628)
# Conditions: MIN6 insulin promoter GFP reporter, at 5 µM, hits give low values
row,SMILES,z-score
1,CCOC(=O)c1c(-c2ccc(C)cc2)csc1NC(=O)/C(C#N)=C/c1ccc(O)c(OC)c1,8.18
2,C/C(CC(=O)NCc1ccc(Cl)cc1)=N\NC(=O)Cc1ccccc1,-4.08 (active)
3,COc1cc(Cl)c(C)cc1NC(=O)CN(C)Cc1cccc(OC)c1OC,3.4
4,O=C(N/N=C/c1cc(Br)ccc1O)Nc1ccccc1,-4.87 (active)
5,CC1Cn2c(nnc2C23CC4CC(CC(C4)C2)C3)S1 (stereo not drawn),-3.06 (active)
6,CCOc1ccccc1C(=O)NCC(=O)O,0.62
7,CCN(CCNC(=O)C1CCCN(S(=O)(=O)CC)C1)c1ccccc1 (stereo not drawn),3.08
8,CCCc1cc(=O)[nH]c(SCC(=O)NCCCC(=O)OCC)n1,3.15
9,O=C(NC1=NCCS1)C1Cc2ccccc2CN1C(=O)c1ccccc1 (stereo not drawn),3.06
10,CNc1nc2c(c(=O)n(C)c(=O)n2C)n1Cc1ccccc1,-5.04 (active)
11,O=S(=O)(c1ccc2oc3ccc(S(=O)(=O)N4CCCCC4)cc3c2c1)N1CCCCC1,-3.18 (active)
12,COc1ccc(-c2ccc3c(N)c(C(=O)c4cccc(OC)c4)sc3n2)cc1,4.07
13,C/C(=N\NC(=O)c1cc(-c2cccs2)nc2ccccc12)c1ccccn1,-6.25 (active)
14,Cc1cnc(NC(=O)CN2CCN(c3ccccn3)CC2)s1,3.14
15,O=C(Nc1ccc(N2CCCCC2)cc1)c1cccnc1,3.44
16,Nc1c(C(=O)c2ccc(Cl)cc2)sc2nsc(SCCN3CCOCC3)c12,4.91
17,Cc1ccc2nc(C(Cl)(Cl)Cl)nc(N/N=C/c3ccncc3)c2c1,2.39
18,CCCN1C(=O)/C(=C/c2c(NCCCOCC)nc3c(C)cccn3c2=O)SC1=S,5.71
19,CC1CCc2nc3ccccc3c(C(=O)OCC(=O)N3CCc4ccccc43)c2C1 (stereo not drawn),-7.27 (active)
20,N#C/C(=C\c1ccc(N2CCOCC2)o1)c1ccccc1,4.39

row,SMILES,z-score
1,CC(C)C1S/C(=N/N=C/c2ccco2)NC1=O (stereo not drawn),3.25
2,CN(C)c1ccc(/C=C2\SC(=O)N(CC(O)Cn3c4ccccc4c4ccccc43)C2=O)cc1 (stereo not drawn),3.6
3,Cc1ccn2c(-c3csc(NCc4ccco4)n3)c(C)nc2c1,-6.24 (active)
4,O=C(C1=C(O)C(=O)N(c2nccs2)C1c1ccccc1)c1cc2ccccc2o1 (stereo not drawn),13.5
5,CC1(C)Cc2c(c(N3CCOCC3)nc3sc4c(NCc5ccco5)nnnc4c23)CS1,-6.38 (active)
6,CCOC(=O)CN1C(=O)S/C(=C/c2ccc(N3CCCCC3)o2)C1=O,5.8
7,Cc1ccc(S(=O)(=O)c2cccc(S(=O)(=O)N3CCCC3)c2)cc1S(=O)(=O)N1CCCC1,3.05
8,Cc1ccnc(N/C=C(\C#N)c2nc(-c3cccc(Br)c3)cs2)c1,7.83
9,COC(CNC(=O)c1ccc(Cn2c(=S)[nH]c3cc4c(cc3c2=O)OCO4)cc1)OC,3.48
10,CCc1ccc2nc3sc(C(=O)N4CCc5ccccc54)c(N)c3cc2c1,4.93
11,O=C(C1CC1)N1CCC(c2nc(-c3ccc(S(=O)(=O)NCC4CCCO4)cc3)no2)CC1 (stereo not drawn),-7.53 (active)
12,Cc1cc(NC(=O)C2CC(=O)OC2c2ccccc2)no1 (stereo not drawn),-4.4 (active)
13,NC(=O)c1sc2nccc(Nc3ccccc3)c2c1N,-3.42 (active)
14,COc1ccc(C(=O)c2sc3nc(-c4ccccc4)ccc3c2N)cc1OC,5.8
15,CCc1c(C(=O)Nc2ccncc2)csc1C,-4.62 (active)
16,Fc1ccc(NC(=S)NNc2ncc(C(F)(F)F)cc2Cl)c(F)c1,-3.64 (active)
17,Cc1ccc(NC(=O)CCn2cccc2)cc1Cl,3.23
18,COc1ccccc1OCC(O)Cn1c(=N)n(CCN2CCCCC2)c2ccccc21 (stereo not drawn),-5.05 (active)
19,CCN1CCN(c2ncc3c(n2)CC(c2cc(OC)c(OC)c(OC)c2)CC3=O)CC1 (stereo not drawn),-3.96 (active)
20,O=c1cc(O)c2c(=O)n(-c3ccccc3)c3c(c2o1)CCCCCC3,-4.17 (active)

row,SMILES,z-score
1,O=C(N=C1SCC(=O)N1c1ccccc1Cl)c1ccccc1,5.04
2,COc1ccc(-c2nnc3sc(C(C)N4C(=O)c5ccccc5C4=O)nn23)cc1 (stereo not drawn),1.87
3,CCCCCOC(=O)C1=C(C)Nc2nnnn2C1c1ccc(OC)c(OC)c1OC (stereo not drawn),3.26
4,CCN(CC)c1ccc2cc(/C(N)=N/NC(=O)c3cccs3)c(=O)oc2c1,7.11
5,Cc1c(CNC(=O)c2nn3c(c2Cl)NC(c2ccccc2)CC3C(F)(F)F)cnn1C (stereo not drawn),-4.22 (active)
6,COc1cccc(NC(=O)Cn2c(SCC(=O)N3CCOCC3)nc3ccccc32)c1,-4.09 (active)
7,COc1cccc(NC(=O)Cn2c(-c3cncs3)nc3ccccc32)c1,5.27
8,Cc1ccccc1CN(c1ccc(C(=O)NCC2CCCO2)cc1)S(C)(=O)=O (stereo not drawn),-4.88 (active)
9,CCCn1c(=N)n(CCOc2ccc(OC)cc2)c2ccccc21,-4.79 (active)
10,Clc1ccc(CSc2nnc(/C=C/c3ccccc3)o2)cc1,-4.41 (active)
11,CCN(CC)C(=O)c1sc2nc(-c3cccs3)cc(-c3cccs3)c2c1N,4.15
12,CCc1ccc(N2CC(O)(c3cccs3)[N+]3=C2SCCC3)cc1 (stereo not drawn),-3.76 (active)
13,Oc1c(C(c2ccccn2)N2CCCCC2)cc(Cl)c2cccnc12 (stereo not drawn),-5.13 (active)
14,CS(=O)(=O)N(CCc1ccccc1)CC(=O)N1CCN(Cc2ccccc2)CC1,0.33
15,CC(C)(C)NC(=O)CSc1n[nH]c(=O)n1-c1ccccc1,2.5
16,CCOC(=O)c1c(C)nc2c(c1C)c(=O)oc1ccccc12,0.62
17,COc1cccc(-c2cc3nc4c(c(N5CCC6(CC5)OCCO6)n3n2)CCC4)c1,-3.88 (active)
18,Cn1c(SCC(=O)NNC(=O)Cc2ccccc2)nnc1-c1ccc(Cl)cc1,-3.49 (active)
